Rows were chosen to be rich in hits. Some 2.4% of all compounds tested hit in one or more screens of this group.
POLK inh – inhibitors of human DNA polymerase kappa. 400,000 compounds, 0.53% hits. Potency, µM (doses to about 107 µM), for the others: top-dose activity, negative = inhibition, hits mostly inhibitors. purified Pol kappa, fluorescent DNA synthesis assay, 10 min. Q9UBT6; also: % is scaled to controls: 0 for no effect and ±100 for the full control effect
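Activity was followed as the change in fluorescence between reads at 0 and 10 min after starting the reaction with 50 nM substrate. Beforehand, 10 nM polymerase had been preincubated with compound for 15 min at room temperature.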
Pol iota inh – inhibitors of human DNA polymerase iota; Pol iota fluorescent replication assay, 10 min; Potency, µM (doses to about 115 µM), inactives show at the top dose activity, negative = inhibition, hits mostly inhibitors; Q9UNA4; 390,000 compounds, 1% hits
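Fluorescent replication assay read twice, at 0 min and 10 min after adding 50 nM (final) substrate. Enzyme (10 nM) and compounds were first incubated 15 min at room temperature; enzyme-free buffer wells were negative controls.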
POLH inh – blocks human DNA polymerase eta activity; Q9Y253; recombinant Pol eta, fluorescent DNA replication assay; Potency, µM (highest dose often 114 µM), for the others: top-dose activity change, negative = inhibition, usual class: inhibitors; 390,000 compounds, 1.2% hits; also: % is scaled to controls: 0 for no effect and ±100 for the full control effect
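Pol eta at 10 nM preincubated with compounds 15 min at room temperature; reaction started with fluorescent substrate (50 nM final) and read kinetically at 0 and 10 min.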
Pol beta inh – DNA polymerase beta (human) inhibition; P06746; 340,000 compounds, 1.3% hits; Pol beta primer extension/strand displacement, fluorescence kinetic; Potency, µM (titrated, usually from 114 µM), without a hit: top-dose activity change, negative = inhibition, actives largely listed as inhibitors; also: % is scaled to controls: 0 for no effect and ±100 for the full control effect
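Enzyme-only controls used 10 nM Pol beta; buffer lacking enzyme served as negative control. Compound preincubated 15 min, then 50 nM substrate added; 0 and 10 min reads at room temperature.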
FEN1 inhibitor – blocks human flap endonuclease 1. P39748. Recombinant FEN1 flap cleavage, fluorescence, 15 min. Potency, µM (doses to about 114 µM), for inactives: at the top dose activity change, negative = inhibition, usual class: inhibitors. 390,000 compounds, 0.35% hits; also: % is scaled to controls: 0 for no effect and ±100 for the full control effect; nearly all actives have a fitted effect of over 65% in size
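Potency values derive from four-parameter Hill fits of normalized qHTS data. The reaction used 10 nM FEN1 preincubated 15 min at room temperature with compound, then 50 nM DNA substrate, read at 0 and 15 min.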
WRN helicase inh – WRN helicase (human) inhibition; WRN helicase unwinding, fluorescent forked duplex, kinetic; Q14191; AID 651768; 360,000 compounds, 0.46% hits; Potency, µM (top dose mostly 114 µM), for the others: at the top dose activity change, negative = inhibition, most hits filed as inhibitors; also: % is scaled to controls: 0 for no effect and ±100 for the full control effect; nearly all actives have a fitted effect of over 55% in size
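Primary qHTS, 1536-well format. 20 nM WRN + compound, 15 min RT; start with 100 nM forked fluorophore/quencher duplex, 2 mM ATP (final); kinetic read ex 525/em 598 nm.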
Starred values were filed as active, the others as inactive; ? = inconclusive; nt = no result given; [ ] = another dose, or the depositor's remark. Calls follow the shape of the dose curve; as a rule, active = well fitted curve in the direction sought with a large enough effect; inconclusive = small, poorly fitted or top-dose-only effect, or another doubt; inactive = no such curve, though single readings can be large; an effect the other way counts as inactive or inconclusive. Potency is read from the fitted curve at half-maximal effect.

SMILES | POLK inh | Pol iota inh | POLH inh | Pol beta inh | FEN1 inhibitor | WRN helicase inh
C=C(C)[C@H]1[C@H]2OC(=O)[C@@H]1[C@]1(O)C[C@H]3O[C@]34C(=O)O[C@H]2[C@@]14C | 1.0%[12 µM] | nt | nt | nt | nt | nt
CCC1(C)OC(c2ccccc2)=C/C(=C/C=C2C(=O)NC(=O)NC2=O)O1 (centres undefined) | -25.6% | 28.2µM* | -17.5% | ? | -11.4% | ?
Cc1cc(/C=C2\C(=O)NC(=O)N(C)C2=O)c(C)n1-c1ccc2c(c1)OCO2 | -40.2% | ? | ? | ? | -1.7% | -15.0%
COc1ccc(OC)c(NC(=O)Cn2cc(C(=O)c3ccccc3)c3ccccc32)c1 | -25.8% | 4.1% | -20.9% | 0.7% | -15.6% | nt
C[C@H](CCC(=O)O)[C@H]1CC[C@@H]2[C@H]3CC[C@H]4C[C@@H](O)CC[C@@]4(C)[C@H]3CC[C@]21C | -5.1%[12 µM] | nt | nt | nt | nt | nt
O=C1C(=O)C(Cl)=C(Cl)C(Cl)=C1Cl | nt | nt | nt | nt | nt | 39.8µM*
C[C@@H](N)[C@@H](O)c1ccc(O)c(O)c1 | 1µM* | nt | nt | nt | nt | nt
Cc1c(C=O)c2ccccc2n1Cc1ccccc1 | -13.9% | 26.0% | -28.9% | 20.7% | 5.6% | ?
NCC(CC(=O)O)C1CCCCC1 (centres undefined) | 2.4% | 100µM* | 5.3% | -16.2% | -0.8% | -2.8%[57.1 µM]
COc1ccc(N2C(=O)/C(=C/c3cccs3)C(=O)NC2=S)cc1 | -31.8% | ? | 3.9% | -1.0% | -3.9% | 44.7µM*
CCCCn1c(NS(=O)(=O)c2ccc(C)cc2)c(C(=O)OCC)c2nc3ccccc3nc21 | -1.2% | 2.51µM* | -7.0% | 9.8% | -17.0% | -24.4%
COc1c2c(cc3c1OCO3)CCN(C)C2 | -4.4% | -10.5% | -8.1% | nt | -0.6% | 0.5%
O=C1NC(=O)C(=Cc2ccc(N3CCN(C(=O)c4ccccc4)CC3)c([N+](=O)[O-])c2)C(=O)N1 | -14.7% | 33.6% | 9.4% | -9.6% | -24.1% | ?
CCS(=O)(=O)C1=NN2C(=N)/C(=C\c3ccc(OC(=O)c4ccco4)cc3)C(=O)N=C2S1 | -17.9% | -2.1% | ? | -26.0% | 17.0% | -11.1%
C=CCn1c(O)c(/C=C2/C=CC=N2)c(=O)[nH]c1=O | -18.8% | 20µM* | ? | 19.4% | -15.2% | -3.8%[11.6 µM]
Cc1ccc(/C=C2/C(=O)NC(=O)N(C)C2=O)cc1 | -3.4% | 58.8% | -5.2% | 23.9% | 1.4% | ?
CN(C)CCNC(=S)Nc1ccccc1Cl | -16.0% | 195.3% | -15.4% | -13.6% | 0.4% | 5.8%
OCC(Br)(Br)Br | 21.1%[60.1 µM] | nt | nt | nt | nt | nt
N[C@H](CCP(=O)(O)O)C(=O)O | -7.4%[19.4 µM] | nt | nt | nt | nt | nt
COCCNC(=O)c1c(N)n(Cc2ccco2)c2nc3ccccc3nc12 | -16.5% | 5.6% | -16.6% | 11.5% | -7.7% | -18.8%
[S]=[Sb][S][Sb]=[S] | -1.9%[19.4 µM] | nt | nt | nt | nt | nt
C[C@]12CC[C@@H]3c4ccc(O)cc4C[C@@H](CCCCCCCCCS(=O)CCCC(F)(F)C(F)(F)F)[C@H]3[C@@H]1CC[C@@H]2O (some centres undefined) | -7.7%[60.1 µM] | nt | nt | nt | nt | nt
CN(C)[C@H]1C(=O)C(C(N)=O)=C(O)[C@]2(O)C(=O)C3=C(O)c4c(O)cccc4[C@@](C)(O)[C@H]3C[C@@H]12 | -7.8%[12 µM] | nt | nt | nt | nt | nt
Cn1c(=O)oc2cc(S(=O)(=O)N3CCCC(C(=O)N4CCN(c5cccc(Cl)c5)CC4)C3)ccc21 (centres undefined) | -14.8% | 48.3% | -16.5% | 37.8% | -13.8% | nt
Cc1cccc2c1=NC(=O)/C(=C/c1c(O)[nH]c(=O)[nH]c1=O)C=2 | 2.1% | -7.5% | -12.9% | -0.4% | -11.3% | 50.1µM*
SMILES | POLK inh | Pol iota inh | POLH inh | Pol beta inh | FEN1 inhibitor | WRN helicase inh
CN(C)C1C(=O)C(C(N)=O)=C(O)C2(O)C(=O)C3=C(O)c4c(O)cccc4C(C)(O)C3CC12 (centres undefined) | ? | ? | -6.9% | 3.16µM* | ? | -3.4%
CC(C)C[C@H](NC(=O)[C@H](Cc1ccccc1)NC(=O)CNC(=O)[C@@H](COC(C)(C)C)NC(=O)[C@@H](N)Cc1ccc(O)cc1)C(=O)N[C@H](C(=O)O)[C@@H](C)OC(C)(C)C | 14.2%[60.1 µM] | nt | nt | nt | nt | nt
O=c1c2ccccc2nc(CSc2ncnc3nc[nH]c23)n1-c1ccccc1Cl | -11.8% | -16.0% | -1.9% | 39.8µM* | 3.0% | -7.9%
CN(CC(=O)NC(=O)NCc1ccco1)CC(=O)Nc1ccccc1Cl | ? | 50.1µM* | ? | 7.7% | -10.1% | 1.5%[11.6 µM]
O=c1[nH]c(=O)n(Cc2ccccc2Cl)c(O)c1/C=C1/C=CC=N1 | ? | 44.7µM* | ? | ? | -17.2% | -18.2%
CC1C(=O)OC2C1CC[C@@]1(C)C=CC(=O)[C@@]3(C)O[C@@]213 (some centres undefined) | -3.6%[60.1 µM] | nt | nt | nt | nt | nt
O=c1c2ccccc2nc(-c2ccco2)n1-c1ccc(Br)cc1 | 6.9% | 76.5% | -15.8% | 0.7% | 0.5% | -4.7%
Oc1ccc(/C=N/NP(=S)(c2ccccc2)c2ccccc2)c(O)c1O | -39.6% | ? | ? | 14.1µM* | ? | ?
CCCN(CCC)[C@@H]1CCc2c(F)ccc(O)c2C1 | nt | 9.4%[58.9 µM] | -4.1%[57.1 µM] | 22.2%[57.1 µM] | nt | nt
ClC1=C(Cl)C(Cl)(C2(Cl)C(Cl)=C(Cl)C(Cl)=C2Cl)C(Cl)=C1Cl | 6.7µM* | nt | nt | nt | nt | nt
CCCN1CCc2cc(O)cc3c2[C@H]1Cc1ccc(O)c(O)c1-3 | -9.6%[60.1 µM] | 14.1µM* | -7.6% | nt | 50.1µM* | -0.3%
COc1ccc(N2C(=O)/C(=C/c3ccc(N(C)C)o3)C(=O)NC2=S)cc1 | -18.0% | ? | -25.4% | 2.4% | 14.3% | -5.4%
O=[N+]([O-])c1ccc(NCc2ccccc2)c2nonc12 | -25.9% | 31.6µM* | -25.4% | 1.3% | -15.4% | -0.7%
CC1=NNC(=O)C1Br (centres undefined) | -12.7% | 28.2µM* | -4.8% | nt | -0.5% | 28.2µM*
NC(N)=Nc1ccc2[nH]c3c(c2c1)C[C@@]1(O)[C@H]2Cc4ccc(O)c5c4[C@@]1(CCN2CC1CC1)[C@H]3O5 | -19.7%[60.1 µM] | ? | -28.1% | 3.5%[57.1 µM] | 50.1µM* | ?

From PubChem BioAssay
